Compound activity deposited in PubChem BioAssay by Broad Institute.
Only a selection was taken, and hits are over-represented in it overall.
Tg IFNy HTS – T. gondii growth inhibition with IFN-gamma, primary screen, cell-based. 69,000 compounds, 3.8% hits. activity change, negative = inhibition, % (no concentration beside the values). Toxoplasma gondii growth in IFN-gamma-treated host cells; stronger effect = lower value; in the data active = activity change below about -70%, passing the limit was not always enough;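 also: host cells are HeLa cells infected with Toxoplasma gondii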
Of the large screens only hits and unclear results are named; the others gave an inactive call; ! = not confirmed by another sample.

O=C(Nc1ccc(-c2nc(-c3ccccc3)co2)cc1)Nc1cccc(Cl)c1	none
COc1ccc(-c2cccc3c(C(N)=O)cccc23)cn1	none
COc1ccc(NC(=O)c2ccc(-n3c(C)ccc3C)cc2)c(OC)c1	none
C[C@@H]1CC2C3CCC4=CC(=O)C=C[C@]4(C)[C@@]3(F)[C@@H](O)C[C@]2(C)[C@@]1(O)C(=O)CO (some centres undefined)	none
Cc1cc(N2CC(c3ccccn3)C2)nc(-c2ccccc2O)n1	none
COC1COC2(CCN(C(=O)Cc3ccccn3)CC2)C1 (centres undefined)	Tg IFNy HTS -98
CC(C)Oc1ccc(-c2noc(-c3c(O)c4cc(F)ccc4n(C)c3=O)n2)cc1	none
COc1ccc2c(c1)NC1(CCN(S(=O)(=O)c3cc(F)ccc3F)CC1)c1cccn1-2	none
COc1ccc(CCN(C)CC(=O)Nc2c(C)cc(C)cc2C)cc1OC	none
Cc1ccc(Nc2nc(-c3nnc(-c4ccc(C)cc4)o3)nc3ccccc23)cc1	none
CSc1nccc(-c2ccc(S(C)(=O)=O)cc2)n1	none
COC(=O)c1cc2n(n1)CCCN(c1cncc(C(=O)N3CCCCC3)n1)C2	none
Cc1cccc(-c2nc(Cn3nnc(C(=O)NCc4ccc(F)c(Cl)c4)c3C)c(C)o2)c1	Tg IFNy HTS -93
O=C(Nc1cnn(-c2ncc(N3CCCCC3)cn2)c1)NC1CCCCC1	none
Nc1cccc2c1C(=O)N(C1CCC(=O)NC1=O)C2=O (centres undefined)	none
Cc1oc(-c2ccc(NC(=O)c3ccc4c(c3)OCO4)cc2)nc1Cn1cccn1	Tg IFNy HTS -91
CC(NCCC(c1ccccc1)c1ccccc1)c1ccccc1 (centres undefined)	Tg IFNy HTS -82!
C[C@@H]1CC[C@H]2[C@@H](C)C(O)O[C@@H]3O[C@]4(C)CC[C@@H]1[C@]32OO4 (some centres undefined)	Tg IFNy HTS -82
CN1C(=O)CCc2cc(NC(=O)c3cccc(C(F)(F)F)c3)ccc21	none
O=c1oc(-c2ccccc2)nc2c1C1(CCCC1)Cc1ccccc1-2	none
Cc1oc(-c2ccccc2)nc1CNS(=O)(=O)c1ccc(C(C)C)cc1	none
COc1cc2c(cc1OC)C(Nc1ccc(I)cc1)=NC1(CCCC1)C2	Tg IFNy HTS -98
Cc1cc(C(=O)Nc2ccc3c(c2)C(=O)N(C)[C@@H]2CC[C@@H](CC(=O)O)O[C@@H]2CO3)no1	none
Cc1onc(NC(=O)c2nccnc2C(=O)O)c1Br	none
CN(Cc1cc(-c2ccccc2)no1)Cc1cnc(N2CCCC2)s1	none
Nc1ccn([C@H]2C[C@H](O)[C@@H](CO)O2)c(=O)n1	none
CO[C@H]1CN(C)C(=O)c2ccc(NC(=O)C3CC3)cc2OC[C@@H](C)N(C(C)=O)C[C@H]1C	none
Cc1ccc(NC(=O)C(=O)NCCc2csc(-c3cccc(F)c3)n2)cc1	none
Cc1c(Cl)cccc1NC(=O)c1c(O)c2ccccc2[nH]c1=O	none
c1cc2c(cc1-c1csc(-c3ccc4c(c3)OCCO4)n1)OCCO2	none
COC(=O)C1=C(C)NC(C)=C([N+](=O)[O-])[C@H]1c1ccccc1C(F)(F)F	none
CN1C(=O)c2cc(NC(=O)NCc3ccccc3)ccc2OC[C@H]2O[C@H](CC(=O)NCC3CCCCC3)CC[C@@H]21	none
Cc1ccc(C)c(CSc2ccc(-c3sc(-c4ccc(F)cc4)nc3C)nn2)c1	none
COc1ccc(N2CCN(C(=O)CN3C(=O)CCc4cc(Br)ccc43)CC2)cc1	none
O=C(NCC1COc2ccccc2O1)Nc1csc2ccccc12 (centres undefined)	Tg IFNy HTS -90.2
COc1ccccc1N1CCN(Cc2nc(-c3ccc(Br)cc3)cs2)CC1	Tg IFNy HTS -72
Cc1nc(N2CCCC2)nc2c1CCN(S(=O)(=O)c1ccccc1)CC2	none
COc1ccc(-c2ccccc2[C@@H]2[C@@H](C#N)N(C(=O)NC3CCCCC3)[C@H]2CO)cc1	none
Cc1cc(C)cc(Nc2nc(-c3nnc(-c4ccccc4)o3)nc3ccccc23)c1	none
CS(=O)(=O)N1C[C@@H]2OCCN(c3cnccn3)[C@H]2C1	none
Cc1ccc(S(=O)(=O)N=Nc2c(O)[nH]c3ccccc23)cc1	none
COc1ccc(-c2nccn2CCN2CCCCC2)c(OC)c1OC	none
Cc1ccccc1CNc1nc(-c2nnc(-c3ccccc3)o2)nc2ccccc12	Tg IFNy HTS -90
CCn1c(C2CCCNC2)nn(Cc2ncccn2)c1=O (centres undefined)	none
COc1ccc(Br)c(-c2nnc(-c3ccccc3N)o2)c1	none
C[C@H](NC(=O)C[C@H]1CC[C@H]2[C@@H](COc3ccc(NS(=O)(=O)c4ccc(Cl)cc4)cc3C(=O)N2C)O1)c1ccccc1	none
COc1ccc(-n2nc(C(=O)O)nc2C)cc1	none
CC(C)(C)OC(=O)N1CCCC1c1cc(N)on1 (centres undefined)	none
Cc1cnc(Cn2cnc(-c3ccccc3)c2-c2cc(C)[nH]n2)cn1	none
Cc1nc(-c2cc(S(=O)(=O)N3CCC(C)CC3)c(C)s2)sc1C	none
COc1ccc(-c2nnc(-c3nc(NCc4cc(OC)ccc4OC)c4ccccc4n3)o2)cc1	none
CCOc1ccsc1C(=O)N1CC[C@@H]2C(=O)NCCO[C@@H]2C1	none
CCCSCCCNc1nc(-c2nnc(-c3ccccc3)o2)nc2ccccc12	Tg IFNy HTS -92.0
Cc1noc(C)c1S(=O)(=O)Nc1ccc2c(c1)C(=O)N([C@@H](C)CO)C[C@@H](C)[C@H](CN(C)Cc1ccc(C(=O)O)cc1)OCCCC[C@H](C)O2	none
C[C@@H]1CCCCO[C@@H](CN(C)Cc2ccc(Cl)c(Cl)c2)[C@H](C)CN([C@H](C)CO)C(=O)c2cc(NS(=O)(=O)c3cccs3)ccc2O1	none
CN(C)c1nc2c(cc1C(=O)N1CCCC1)CCN(Cc1ccccc1F)CC2	none
CC(C)c1cc(C(=O)O)nn1C1CCS(=O)(=O)C1 (centres undefined)	none
COc1ccc2c3c([nH]c2c1)[C@H](CO)N(S(C)(=O)=O)CC31CCN(CC2CCCC2)CC1	none
CO[C@@H](CN(C)Cc1ccc2c(c1)OCO2)[C@@H](C)CN(C(=O)Nc1ccc(F)cc1)[C@H](C)CO	none
Fc1ccc(C(CCCN2CCN3CCCCC3C2)c2ccc(F)cc2)cc1 (centres undefined)	none
CCN1c2cc(C)ccc2-n2cccc2C12CCN(C(=O)NCc1ccc(F)cc1)CC2	Tg IFNy HTS -114
CCN(CC)CCNc1ccc(CO)c2sc3ccccc3c(=O)c12	Tg IFNy HTS -97!
NCCc1cccc(-c2cc(NCCO)nc3[nH]ccc23)c1	none
O=C(/C=C/c1ccc(Cl)cc1)NCCc1ccccc1	none
CN(Cc1ccco1)c1nc(C(C)(C)C)nc2c1cnn2C	none
Cc1oc(-c2ccc(C(=O)NCCc3ccccc3)cc2)nc1CN1CCc2ccccc21	Tg IFNy HTS -127
Cc1cc(=O)oc2c(CN(C)C)c(O)ccc12	none
COc1cc(Nc2nc(-c3nnc(-c4ccccc4)o3)nc3ccccc23)cc(OC)c1OC	Tg IFNy HTS -125
COc1ccccc1-c1ccc2n(c1=O)C[C@H]1[C@H](CO)[C@@H](C(=O)N3CCOCC3)[C@@H]2N1CC1CC1	none
CN1[C@@H]2CC(OC(=O)[C@H](CO)c3ccccc3)C[C@H]1[C@H]1O[C@H]12 (some centres undefined)	none
Cc1ccc(=O)n(-c2ccccc2)c1	none
Cc1noc(C)c1CN1CCN(CCN(C)C)c2ncccc2C1	none
FC(F)(F)c1ccnc(NCc2ccc3c(c2)OCO3)n1	none
C=CCOc1ccc(Cl)cc1CN1CCC2(CC1)CNC(=O)C2	none
Cc1ccc(C2=NC3(CCN(CC(=O)NCc4ccccc4)CC3)NC2=O)cc1C	none
CC(C(N)=O)N1CCC=C(CN(C)C(=O)/C=C/c2ccccc2)C1 (centres undefined)	none
